High-throughput results as filed in PubChem BioAssay.
Sampled rows, rich in hits. Any-hit rate of the full collection: about 2.2%.
Abeta yeast res: qHTS for compounds that reverse cellular toxicity of Amyloid beta (A-beta) peptide in yeast: Primary Screen; yeast expressing A-beta42, growth rescue, OD600, 48 h; response scale: 0% DMSO, 100% iron-clioquinol control; Potency, µM (highest dose often 46.1 µM), most hits filed as activators; 0.063% of 410,000 active; AID 1347071, 2019; also: nearly all actives have a fitted effect of over 55% in size
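Yeast growth medium received pinned compounds, then yeast cells expressing toxic A-beta were added; plates incubated at 30 C for 48 hr. Growth read as absorbance at 600 nm, normalized to DMSO and equimolar FeCl3 plus clioquinol controls.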
Mito fusion act: qHTS Assay for Small Molecule Inhibitors of Mitochondrial Division or Activators of Mitochondrial Fusion; S. cerevisiae fusion-defective mutant growth rescue, CellTiterGlo 48 h; Potency, µM (highest dose often 46.1 µM), for inactives: at the top dose growth rescue (activation), actives largely listed as activators; 0.23% of 320,000 active; AID 485298, 2010; also: % of control where 0% means no effect; nearly all actives have a fitted effect of over 45% in size
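Compounds are tested for their ability to restore growth of mitochondrial fusion-defective yeast strains at non-permissive 37C in YPEG medium over 48 hours. Viability is quantified by luciferase luminescence.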
FUS yeast rescue: qHTS for Suppressors of FUS Proteinopathy: Primary screen using FUS-linked yeast assay | Potency, µM (highest dose often 76.6 µM), hits mostly activators | 0.24% of 390,000 active | AID 1347120, 2019 | S. cerevisiae FUS-expressing, growth rescue, OD600, 24 h;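 also: plate controls were DMSO vehicle for no effect and reference control for full effect; nearly all actives have a fitted effect of over 55% in size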
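Steps: raffinose overnight preculture; dilution to OD 0.005 in 2% galactose minimal medium; compound addition (concentration series); 24hr at 30C, 99% humidity; absorbance read at 600 nm.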
aSyn rescue: qHTS of alpha-syn Inhibitors; 0.14% of 370,000 active; Yeast expressing alpha-synuclein, growth rescue, BacTiter-Glo, 24 h; Potency, µM (top dose mostly 46.1 µM), for inactives: at the top dose growth rescue (activation), actives largely listed as activators; AID 652106, 2013; also: % of control where 0% means no effect; nearly all actives have a fitted effect of over 65% in size
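Rescue of yeast growth: cells expressing toxic alpha-synuclein, induced in galactose at OD600 0.02, incubated with compound 24 h at 30 C. ATP luminescence quantified growth; inhibitors of toxicity appear as activators.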
TDP43 rescue: qHTS of TDP-43 Inhibitors | AID 652104, 2013 | Potency, µM (titrated, usually from 46.1 µM), for inactives: top-dose growth rescue (activation), most hits filed as activators | TDP-43 expressing yeast growth rescue, BacTiter-Glo, 24 h | 1.8% of 410,000 active; also: % of control where 0% means no effect; nearly all actives have a fitted effect of over 50% in size
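Galactose-induced TDP-43 yeast, OD600=0.02, compound pinned; 24 hr, 30 deg C; BacTiter-Glo luminescence for growth. Inhibitors of TDP-43 toxicity read as activators.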
* = called active by the depositor; i = inactive; u = inconclusive; x = no result given; [ ] = remark or other dose. Calls follow the shape of the dose curve; as a rule, active = well fitted curve in the direction sought with a large enough effect; inconclusive = small, poorly fitted or top-dose-only effect, or another doubt; inactive = no such curve, though single readings can be large; an effect the other way counts as inactive or inconclusive. Potency is read from the fitted curve at half-maximal effect.

SMILES	Abeta yeast res	Mito fusion act	FUS yeast rescue	aSyn rescue	TDP43 rescue
O=C(NC(=S)Nc1cccc2cccnc12)c1cccs1	i	-3%	i	16µM*	13%
Cc1cnc2c(C)cccc2c1/C=C/c1ccc(N(C)C)cc1	x	x	x	6%	x
O=C(CSc1nc2ccccc2o1)N1c2ccccc2Sc2ccccc21	i	13µM*	i	4%	8%
NNC(=S)Nc1ccc(Cl)cc1	u	-4%	i	-20%	6%
COc1ccccc1CNC(=O)CN1C(=O)CSc2ccc(S(=O)(=O)N3CCCCC3)cc21	i	x	i	-5%	-6%
O=C(O)c1cc2cccc([N+](=O)[O-])c2[nH]1	x	x	x	17%	x
O=C(OCc1cc(Cl)cc2c1OCOC2)c1cccnc1Cl	i	x	i	16µM*	u
CC(=O)Nc1ccc(NC(=O)C(Cc2ccccc2)N2Cc3ccccc3C2=O)cc1 (configuration not stated)	i	x	i	x	u
COc1ccc(-c2nc(CN3CCC(C(=O)NCCCN4CCN(c5ccccc5F)CC4)CC3)c(C)o2)cc1OC	i	x	i	x	-35%
O=C(Cn1nc(-c2ccc(Cl)cc2)ccc1=O)NCCc1ccccc1	i	x	i	2%	5%
O=C(NCc1ccco1)c1ccc(-c2ccc(F)c(F)c2)c2ccoc12	i	x	i	1%	20µM*
COc1cccc(-n2ccn(CC(=O)Nc3ccccc3F)c(=O)c2=O)c1	i	x	i	x	1%
O=C(NC(=S)NCCc1ccc(Cl)cc1)c1ccco1	u	-5%	i	-1%	14µM*
COc1cc2ncc(S(=O)(=O)c3ccccc3)c(N3CCCC(C)C3)c2cc1OC (configuration not stated)	i	23%	u	-1%	28µM*
O=c1[nH]c2ccc(Br)cc2c(-c2ccccc2)c1N1CCOCC1	i	-3%	i	-1%	11%
COc1ccc(C2=CC(c3ccccc3F)n3ncc(C(=O)Nc4ccc(C)cc4)c3N2)cc1 (configuration not stated)	i	x	i	x	7%
O=C(Cc1ccc(-c2ccccc2)cc1)Nc1ccccn1	i	18%	i	-7%	14µM*
COc1cc(OC)c(NC(=O)C(C)n2nc(-c3ccc(C)c(C)c3)ccc2=O)cc1Cl (configuration not stated)	i	x	u	x	13µM*
O=C(c1ccc(CS(=O)c2ccccc2Cl)o1)N1CCN(c2ccccc2F)CC1 (configuration not stated)	i	x	i	x	13µM*
COc1cccc(CCn2c(N)cc(=O)[nH]c2=S)c1OC	x	x	x	-3%	x
CCNC(=O)Cn1c(-c2cccs2)cc2ccccc21	i	x	i	x	24%
COC(=O)[C@]12CCCCC=C1N(Cc1ccco1)C(=O)[C@H](CC(=O)N1CCC(c3ccccc3)CC1)C2	i	x	i	7%	13µM*
CCCc1n[nH]c(=S)n1Cc1ccco1	i	-15%	i	-3%	2%
COc1nc(Nc2cccc(C(F)(F)F)c2)nc(OC)n1	i	11%	i	-9%	14µM*
COc1ccc(CCNC(=O)C(=O)NCC(c2cccs2)S(=O)(=O)c2ccc(F)cc2)cc1 (configuration not stated)	i	x	i	x	3%
SMILES	Abeta yeast res	Mito fusion act	FUS yeast rescue	aSyn rescue	TDP43 rescue
CCOC(=O)c1ccc(NC(=O)CCn2c(=O)c3cccn3c3cccnc32)cc1	i	x	i	x	5%
Cc1oc2c(c1C(=O)NCc1cccnc1)C(=O)c1ccccc1C2=O	i	-21%	i	11%	35µM*
CC(=O)N(c1ccc(Cl)cc1)c1cn(C(C)=O)c2ccccc12	i	-4%	i	12%	20µM*
COc1ccc(CNC(=O)CCSCc2cccc(F)c2)cc1	i	3%	i	15%	10µM*
CC(C)(C)N1C(=O)[C@H]2[C@@H](c3ccc(Br)cc3)N3C(=O)N(c4cccc(Br)c4)C(=O)[C@@]3(Cc3ccccc3)[C@H]2C1=O	i	1%	5µM*	1%	7%
CC(C)c1ccc(NC(=O)CS(=O)(=O)c2cccc3nsnc23)cc1	i	x	i	u	25µM*
CCc1ccc2occ(CC(=O)Nc3sc4c(c3C(=O)OC)CCC4)c2c1	i	x	i	x	14%
CCN(C(=O)CSc1nc(C)nc2sc(C)c(C)c12)c1ccc(F)cc1	i	2%	i	0%	-4%
CCC(=O)Nc1cccc(C(=O)OCc2cccc([N+](=O)[O-])c2)c1	i	-3%	i	-9%	11µM*
COc1ccc(Br)cc1/C=C/C(=O)Nc1ccc2ccccc2c1	i	u	i	-11%	7%
CC(=O)Oc1ccc2c3c(c(=O)oc2c1)CCCC3	u	1%	i	6%	u
CCOC(=O)c1c(-c2ccccc2)csc1NC(=O)c1cc(-c2ccc(F)cc2)on1	i	x	i	x	9%
O=C(Cc1cccs1)NNC(=S)NCc1ccc(Cl)cc1	i	-1%	i	-6%	4%
CC(C)(C)c1ccccc1OCC(=O)Nc1ccccc1C(=O)NCc1cccnc1	i	16µM*	i	1%	-9%
CC(=O)NC(CC(=O)NNC(=O)COc1c(C)cccc1C)c1ccccc1 (configuration not stated)	i	x	x	-9%	16%
COc1ccc(Cc2c(-c3ccco3)nc3ccc(Cl)cn23)c(C)c1	i	x	i	23%	22µM*
CCOC(=O)CSc1nnc(CNc2ccc(Cl)cc2)n1Cc1ccccc1	i	18%	i	u	14µM*
Cc1cc(Cl)cc(C)c1OCC(=O)N1CCN(c2ncccn2)CC1	i	6%	i	0%	13µM*
CCCC1=Nc2cc(C(=O)NCCc3ccccc3)ccc2Sc2ccc(C)cc21	i	x	i	x	-5%
O=C(NCCN1CCC(n2c(=O)[nH]c3ccccc32)CC1)c1ccc(C(F)(F)F)cc1C(F)(F)F	i	x	i	0%	13%
Cc1c(C(=O)N2CCN(S(=O)(=O)c3ccccc3)CC2)oc2ccccc12	i	3%	i	4%	16µM*
COc1cccc(C(O)c2nc(-c3cc4ccccc4o3)cs2)c1 (configuration not stated)	i	x	i	u	20µM*
COc1ccc(S(=O)(=O)NCCc2csc(-c3ccc(F)cc3)n2)cc1F	i	x	i	x	18µM*
O=C(Nc1ccccc1Sc1ccccc1)c1ccccc1	u	15%	i	-1%	11µM*
COc1ccc(-c2noc(=O)n2Cc2ccccc2F)cc1	i	2%	i	6%	13µM*
